Screening data: PubChem, Sanford-Burnham Center for Chemical Genomics
PHOSPHO1 inh = blocks human PHOSPHO1 phosphatase activity; AID 1565; Q8TCT1; actives 1.1% (n = 290,000); recombinant PHOSPHO1, absorbance phosphatase assay; inhibition, % at 13.3 µM; in the data active = inhibition above about 60%
PABP polyA inh = blocks human PABP binding to poly(A) RNA | fluorescence polarization | calls only at 35 µM | actives 1% (n = 290,000) | AID 2014;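 also: calls also rest on retests at 20 µM and on dose response follow-up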
eIF4H inh = inhibitors of RNA binding by human eIF4H; actives 0.94% (n = 290,000); inhibition, % at 35 µM; AID 2012; eIF4H fluorescence polarization binding assay; Q15056;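 also: calls also rest on retests at 20 µM and on dose response follow-up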
APOBEC3G inh = APOBEC3G (human) deaminase inhibition; Q9HC16; recombinant A3G, ssDNA deamination FAM/TAMRA fluorescence; inhibition, % at 20 µM; actives 0.28% (n = 330,000); AID 493012;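 active = inhibition of at least 40% at 20 µM, with no more than 30% in the related APOBEC3A deaminase screen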;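 also: plate controls were DMSO wells with A3G for no effect and wells lacking A3G enzyme for full effect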
Target sequence (Q9HC16 whole entry, looked up): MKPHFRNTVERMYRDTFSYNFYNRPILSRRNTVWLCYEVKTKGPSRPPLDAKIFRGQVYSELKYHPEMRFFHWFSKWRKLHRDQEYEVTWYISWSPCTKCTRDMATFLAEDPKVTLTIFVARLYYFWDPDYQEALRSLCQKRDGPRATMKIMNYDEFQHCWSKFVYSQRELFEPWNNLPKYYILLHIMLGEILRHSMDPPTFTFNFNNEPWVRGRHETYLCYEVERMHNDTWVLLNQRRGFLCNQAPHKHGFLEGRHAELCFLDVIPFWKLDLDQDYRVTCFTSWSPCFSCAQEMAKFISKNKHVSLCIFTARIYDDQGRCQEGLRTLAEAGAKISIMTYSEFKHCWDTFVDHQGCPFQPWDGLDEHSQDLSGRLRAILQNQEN
A3A deaminase = human APOBEC3A DNA deaminase inhibition. P31941. recombinant A3A, FAM/TAMRA ssDNA deamination fluorescence. inhibition, % at 20 µM. actives 0.41% (n = 330,000). AID 493011;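 active = at least 40% inhibition at 20 µM here, with at most 30% in a related deaminase screen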;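 also: plate controls were A3A with DMSO for no effect and wells lacking A3A enzyme for full effect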
Target sequence (P31941 whole entry, looked up): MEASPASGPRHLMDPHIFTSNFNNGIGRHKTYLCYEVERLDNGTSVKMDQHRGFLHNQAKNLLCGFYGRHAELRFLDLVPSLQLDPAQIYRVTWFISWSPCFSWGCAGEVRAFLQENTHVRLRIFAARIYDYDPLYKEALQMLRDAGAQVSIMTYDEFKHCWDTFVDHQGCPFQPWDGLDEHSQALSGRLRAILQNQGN
MLLE-PAM2 inh = inhibitors of microRNA-mediated deadenylation, human PABP1 MLLE binding; P11940; actives 0.36% (n = 360,000); inhibition, % at 20 µM; AID 588489; GST-MLLE / FITC-PAM2 fluorescence polarization; in the data active = inhibition above about 35%, passing the limit was not always enough;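 also: plate controls were DMSO wells with GST-MLLE for no effect and wells lacking GST-MLLE protein for full effect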
* marks the source's active call; other numbers are inactive results; i = inactive; ? = inconclusive; nt = not tested or not shown; + = active, no number. In the library only some 2.6% were active in any assay of this set; here they are far more common. Unless noted, no rule for the calls is given here.

SMILES	PHOSPHO1 inh	PABP polyA inh	eIF4H inh	APOBEC3G inh	A3A deaminase	MLLE-PAM2 inh
COc1cccc(CNC(=O)c2ccc(S(=O)(=O)N3CCOCC3)cc2)c1	nt	nt	nt	-7.1	-1.7	11.8
O=C(CN1CCN(S(=O)(=O)c2ccccc2)CC1)Nc1ccc(Cl)c(Cl)c1	7.1	i	-16.9	1.0	-3.4	5.1
CC(CN1CCCCCC1)C(=O)NN (centres undefined)	2.5	+	+	-4.8	-2.8	-12.8
CCC(SCC(=O)OC)C(=O)Nc1nnc(C(C)C)s1 (centres undefined)	2.1	i	-3.1	-1.6	-3.2	39.4*
Oc1ccccc1N=Cc1c(O)ccc2ccccc12	29.8	+	85.5	17.6	-5.7	-65.1
CCOc1ccc(CC(=O)N2N=C(C)CC2(O)C(F)(F)F)cc1 (centres undefined)	13.3	i	-3.1	-5.4	2.9	1.3
O=C(O)c1cc(O)c2c(c1)[C@@H]([C@H]1c3cc(C(=O)O)cc(O)c3C(=O)c3c(O[C@@H]4O[C@H](CO)[C@@H](O)[C@H](O)[C@H]4O)cccc31)c1cccc(OC3O[C@H](CO)[C@@H](O)[C@H](O)[C@H]3O)c1C2=O (some centres undefined)	nt	nt	nt	88.5	98.2	29.5
CC1CCN(C(=O)C2CCC(C)(C(=O)O)C2(C)C)CC1 (centres undefined)	-6.4	i	-11.9	-0.3	8.0	-0.6
CC1CCCC(NC(=O)C2N(CCCN3CCCC3)C(=O)C3C(C(=O)Nc4cccc(Cl)c4)C4C=CC32O4)C1C (centres undefined)	-11.8	i	-4.2	-4.8	-2.7	-2.6
Cn1ccnc1Sc1nc2ccccc2nc1NS(=O)(=O)c1ccccc1	73.4*	?	?	-14.6	-12.3	1.4
CCn1c(SCC(=O)N/N=C/C(C)=C\c2ccco2)nnc1-c1ccccc1	0.0	+	51.4*	1.7	5.1	-8.1
CC(C)Cc1nnc(NC(=O)CCC(=O)N2CC(C)CC(C)C2)s1 (centres undefined)	11.9	i	-4.5	0.4	-0.7	5.9
COc1ccc(Sc2nnc(Cc3ccccc3)c3ccccc23)cc1	18.1	i	-11.1	-3.4	0.9	39.8*
CCOC(=O)C1CCCN(C(=O)C2CCN(S(=O)(=O)CC)CC2)C1 (centres undefined)	60.1*	i	9.3	-2.2	2.4	-11.2
O=c1cc(N2CCC3(CC2)OCCO3)[nH]c(=O)n1-c1ccc(Br)cc1	-4.7	i	-8.7	nt	nt	7.7
CCN(CC(=O)Nc1cccc(F)c1)CC(=O)Nc1ccc2c(c1)OCCO2	nt	nt	nt	nt	nt	4.9
O=[N+]([O-])c1ccccc1CSc1ccccn1	20.3	i	0.6	-4.1	-1.1	10.9
COC(=O)c1cc(=O)nc2sc(-c3cccs3)nn12	8.9	i	-2.6	-10.7	1.7	0.2
Cn1c(SCC(=O)Nc2ccc3nc(SCC(=O)NC4CC4)sc3c2)nnc1-c1ccccc1	-4.5	i	13.5	-4.1	-5.3	-10.3
O=C(Nc1ccccc1)C(=O)c1c[nH]c2ccccc12	44.0	i	-13.2	-1.3	4.1	-3.1
CC(C)CNC(=S)NNC(=O)c1ccc2c(c1)OCO2	61.5*	i	-8.9	-7.1	-6.7	-33.4
CC1=NN2C(=N)/C(=C\c3ccc(SCc4ccccc4)o3)C(=O)N=C2S1	94.1*	+	?	-4.8	3.1	5.4
CSCCC(=O)N1C(C)CCCC1C(=O)O (centres undefined)	23.1	i	-14.1	0.5	0.4	-1.5
O=C(COC(=O)c1cc(-c2ccco2)nc2ccccc12)NCc1ccccc1	15.2	i	67.0	1.7	1.5	26.7
Cc1nnc(SCC(=O)c2cc(C)n(-c3ccc4c(c3)OCO4)c2C)s1	92.2*	i	23.9	-3.5	-6.0	21.9
SMILES	PHOSPHO1 inh	PABP polyA inh	eIF4H inh	APOBEC3G inh	A3A deaminase	MLLE-PAM2 inh
Cc1ccccc1CSCC(=O)NC1CCCC1	5.5	i	3.2	-2.0	-0.2	1.5
CC(C)NC(=O)c1csc([C@@H]2O[C@H](CO)[C@H](O)[C@H](O)[C@H]2O)n1	nt	nt	nt	nt	nt	3.5
Cc1ccc(-c2csc(NC(=O)CN3CC(C)OC(C)C3)n2)cc1 (centres undefined)	29.1	i	0.9	-0.1	-7.0	-3.9
Cc1ccccc1C1C(C#N)=C2N=C(N)c3c(sc4c3CCCCC4)N2C2=C1C(=O)CCC2 (centres undefined)	-62.8	+	78.3*	-2.1	0.4	21.7
Cc1cccc(NC(=O)CSc2nnc(-c3ccco3)c(-c3ccco3)n2)c1C	24.4	+	91.1*	45.3	70.1	33.1
CC(C)(C)c1ccc(C(=O)NC(=S)Nc2ccc(N3CCOCC3)cc2)cc1	-14.1	+	5.3	-3.2	-0.6	34.2
Cc1ccc(COn2c(-c3ccc(Cl)cc3)nc3ccc([N+](=O)[O-])cc32)cc1	17.3	i	9.1	-2.2	0.2	24.5
CC(C)=C(NC(=O)c1ccccc1)C(=O)NCCc1nc2ccccc2[nH]1	64.0*	nt	nt	-6.5	-4.0	0.3
C=CCn1c(C)cc(C(=O)CSc2nc3ccccc3c(=O)[nH]2)c1C	19.9	i	22.3	-0.6	-0.6	6.9
CCOc1ccc2[nH]c(=O)c(CN(Cc3nnnn3Cc3ccco3)C3CCCCC3)cc2c1	-36.8	+	56.8*	17.3	38.6	28.9
Cc1cc2cc(CNC(=O)c3ccc(S(=O)(=O)N(C)C)cc3)ccc2n1C	22.2	i	?	-11.6	-3.0	50.3*
CN(C(=O)C=Cc1ccco1)c1ccccc1	nt	nt	nt	nt	nt	-7.2
COc1ccc(CCn2c(-c3ccco3)nc3nc4ccccc4nc32)cc1	7.0	+	66.9*	-4.6	-2.0	-45.8
CN1CCCCc2c1[nH]c1ccccc1c2=O	23.8	+	59.1*	-7.2	0.3	15.2
Cc1ccc[n+](-c2[nH]c(=O)sc2/C=N/NC(=O)c2ccccc2[O-])c1	-23.9	i	55.2	-8.7	-5.7	47.5*
c1ccc(CSc2nnc(-c3c[nH]c4ccccc34)o2)cc1	-28.6	i	5.2	-8.6	-5.8	-7.8
Cn1nc([N+](=O)[O-])c(C(C#N)c2nc3ccccc3n2C)c(Cl)c1=O (centres undefined)	12.3	i	?	-3.8	-1.4	65.0*
CCN(C(=O)Cn1cc(C(=O)C(=O)N2CCOCC2)c2ccccc21)c1ccccc1	72.8*	i	-6.2	-7.3	-2.6	-3.5
CCCn1c(SCC(=O)c2cc(C)c(C)cc2C)n[nH]c1=O	96.9*	i	5.1	-0.9	0.2	-45.0
CCOC(=O)C1=C(CSc2nc(-c3ccncc3)ccc2C#N)OC(N)=C(C#N)C1c1ccc(OC)cc1 (centres undefined)	14.5	i	122.4	-3.1	-4.1	-18.2
